Results as given in PubChem BioAssay (NCATS).
Records with an inconclusive call do not appear. Active and inactive are the calls of the source. Calls follow the shape of the dose curve; as a rule, active = well fitted cell-killing curve with a large enough effect; inconclusive = small, poorly fitted or top-dose-only effect; inactive = flat fitted curve, though single readings scatter.

Tests used:
[1] = Cell Viability - LYMP2-017 (AID 972); conditions: LYMP2-017 lymphoblastoid cell viability; also: nearly all actives have a fitted effect of over 55% in size
Summary of the method: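 Human lymphoblastoid cells (2500/well) were seeded in complete medium, held 5 hr at 37 C, then exposed to compounds for 24 hr at 37 C. Intracellular ATP was read by CellTiter-Glo luminescence after 30 min at room temperature, with AC50 values from Hill-equation fits.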

[2] = Cell Viability - LYMP2-019 (AID 973); conditions: LYMP2-019 lymphoblastoid cell line viability; also: nearly all actives have a fitted effect of over 55% in size
Summary of the method: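 Human lymphoblastoid cells were seeded at 2500 cells/well, preincubated 5 hr at 37 C, then exposed to compounds for 24 hr at 37 C in complete medium. Intracellular ATP was measured by CellTiter-Glo luminescence; AC50 from Hill fits.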

[3] = Cell Viability - LYMP2-021 (AID 974); conditions: LYMP2-021 lymphoblastoid cells viability;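 also: compound exposure lasts 24 hours at 37 °C; nearly all actives have a fitted effect of over 55% in size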
Summary of the method: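 Human lymphoblastoid cells (2500/well) were preincubated 5 hr at 37 C, then exposed to compounds for 24 hr at 37 C in complete medium. Intracellular ATP was read by CellTiter-Glo luminescence; AC50 came from Hill-equation fits of concentration-response data.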

[4] = Cell Viability - LYMP2-023 (AID 975); conditions: LYMP2-023 lymphoblastoid cell viability; also: nearly all actives have a fitted effect of over 55% in size
Summary of the method: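 Human lymphoblastoid cells (2500/well) were preincubated 5 hr at 37 C, then exposed to compounds for 24 hr at 37 C in complete medium. Cellular ATP was read by CellTiter-Glo luminescence, and AC50 came from Hill-equation fits.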

[5] = Cell Viability - LYMP2-025 (AID 976); conditions: LYMP2-025 lymphoblastoid cell viability
Summary of the method: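 Human lymphoblastoid LYMP2-025 cells (2500/well) were pre-incubated 5 hr at 37 C, then treated with compounds for 24 hr at 37 C in complete medium. Viability was read as intracellular ATP by CellTiter-Glo luminescence; AC50 from Hill fits.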

[6] = Cell Viability - LYMP2-002 (AID 977); conditions: LYMP2-002 lymphoblastoid cell viability, qHTS;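 also: compound exposure lasted 24 h at 37 °C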
Summary of the method: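 Human lymphoblastoid LYMP2-002 cells, 2500 per well, exposed to compounds for 24 h at 37 C in complete medium; viability read as intracellular ATP by CellTiter-Glo luminescence, AC50 from Hill fits.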

[7] = Cell Viability - LYMP2-006 (AID 978); conditions: LYMP2-006 lymphoblastoid cell viability, qHTS; also: nearly all actives have a fitted effect of over 60% in size
Summary of the method: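 Concentration-dependent loss of intracellular ATP in a human lymphoblastoid line after 24 hr treatment at 37 C was measured by CellTiter-Glo luminescence, with AC50 values obtained from standard Hill-equation modelling.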

[8] = Cell Viability - LYMP2-007 (AID 979); conditions: LYMP2-007 lymphoblastoid cell viability;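 also: cells exposed to compound for 24 h before reading; nearly all actives have a fitted effect of over 60% in size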
Summary of the method: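 Human lymphoblastoid cells (2500/well) were plated in complete medium, incubated 5 hr at 37 C, then exposed to compounds for 24 hr at 37 C. Intracellular ATP was read by CellTiter-Glo luminescence after 30 min at room temperature; AC50 from Hill fits.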

[9] = Cell Viability - LYMP2-008 (AID 980); conditions: LYMP2-008 lymphoblastoid cell viability, qHTS; also: nearly all actives have a fitted effect of over 60% in size
Summary of the method: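 Human lymphoblastoid cells (2500/well) were plated, held 5 hr at 37 C, then exposed to compounds for 24 hr at 37 C in complete medium. Intracellular ATP was read by CellTiter-Glo luminescence; AC50 from Hill-fitted concentration-response.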

[10] = Cell Viability - LYMP2-010 (AID 981); conditions: LYMP2-010 lymphoblastoid cell viability, qHTS; also: nearly all actives have a fitted effect of over 55% in size
Summary of the method: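 Human lymphoblastoid LYMP2-010 cells (2500/well) were preincubated 5 hr at 37 C, then exposed to compounds for 24 hr at 37 C in complete medium. Intracellular ATP was measured by CellTiter-Glo luminescence after 30 min at room temperature; AC50 from Hill-fitted concentration-response.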

[11] = Cell Viability - LYMP2-012 (AID 982); conditions: LYMP2-012 lymphoblastoid cell viability qHTS
[12] = Cell Viability - LYMP2-014 (AID 983); conditions: LYMP2-014 lymphoblastoid cells, viability qHTS; also: nearly all actives have a fitted effect of over 50% in size
Summary of the method: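 Human lymphoblastoid cells (2500/well) were pre-incubated 5 hr at 37 C, then exposed to compounds in complete medium for 24 hr at 37 C. Intracellular ATP was read by CellTiter-Glo luminescence after 30 min at room temperature; AC50 from Hill fits.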

[13] = Cell Viability - LYMP2-016 (AID 984); conditions: LYMP2-016 lymphoblastoid cell viability, qHTS; also: nearly all actives have a fitted effect of over 55% in size
Summary of the method: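 Acute toxicity in a Coriell human lymphoblastoid line is scored as loss of intracellular ATP over 24 h of treatment in complete medium. CellTiter-Glo signal is fitted across concentrations with the Hill equation to give AC50.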

[14] = Cell Viability - LYMP2-018 (AID 985); conditions: LYMP2-018 lymphoblastoid cells, viability (qHTS);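 also: compound exposure lasted 24 hr at 37 °C; nearly all actives have a fitted effect of over 50% in size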
Summary of the method: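 Human lymphoblastoid cells (2500/well) were pre-incubated 5 hr at 37 C, then exposed to compounds for 24 hr at 37 C in complete medium. Viability was read as intracellular ATP by CellTiter-Glo luminescence; AC50 values came from Hill-equation fits.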

[15] = Cell Viability - LYMP2-020 (AID 986); also: nearly all actives have a fitted effect of over 55% in size
Summary of the method: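 Human lymphoblastoid cells, 2500/well, were pre-incubated 5 hr at 37 C, then exposed to compounds for 24 hr at 37 C in complete medium. Intracellular ATP was read by CellTiter-Glo luminescence, and AC50 was derived by Hill fitting of concentration-response data.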

[16] = Cell Viability - LYMP2-022 (AID 987); conditions: LYMP2-022 lymphoblastoid cell viability; also: nearly all actives have a fitted effect of over 55% in size
Summary of the method: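 Human lymphoblastoid cells, 2500/well, preincubated 5 hr at 37 C, then exposed to compounds over a concentration range for 24 hr at 37 C in complete medium. Viability read as intracellular ATP by CellTiter-Glo luminescence after 30 min at room temperature; AC50 from Hill fits.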

[17] = Cell Viability - LYMP2-024 (AID 988); conditions: LYMP2-024 lymphoblastoid cell viability; also: nearly all actives have a fitted effect of over 60% in size
Summary of the method: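 Human lymphoblastoid cells (2500/well) in complete medium were preincubated 5 hr at 37 C, then exposed to compounds for 24 hr at 37 C. Intracellular ATP was read by CellTiter-Glo luminescence; AC50 from Hill-equation fits of concentration-response data.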

[18] = Cell Viability - LYMP2-026 (AID 989); conditions: LYMP2-026 lymphoblastoid cell viability, qHTS; also: nearly all actives have a fitted effect of over 50% in size
Summary of the method: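 Human lymphoblastoid cells (2500/well) in complete medium were preincubated 5 hr at 37 C, then exposed to compounds for 24 hr at 37 C. Cellular ATP was read by CellTiter-Glo luminescence; AC50 from Hill-equation fits of concentration-response data.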

[19] = Cell Viability - LYMP1-002 - Assay at 24 hr (AID 993); conditions: LYMP1-002 lymphoblastoid cells viability
Summary of the method: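 Human lymphoblastoid LYMP1-002 cells, 2500/well in complete medium, were treated with compounds for 24 h at 37 C; intracellular ATP was read by CellTiter-Glo luminescence. AC50 values came from Hill-equation fits of qHTS concentration-response data.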

[20] = Cell Viability - LYMP1-002 - Assay at 40 hr (AID 994); conditions: LYMP1-002 lymphoblastoid cell viability; also: nearly all actives have a fitted effect of over 60% in size
Summary of the method: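 Human lymphoblastoid cells, 2500/well in complete medium, were preincubated 5 hr at 37 C, then exposed to compounds for 40 hr at 37 C. Intracellular ATP was read by CellTiter-Glo luminescence after 30 min at room temperature; AC50 from Hill-equation fits.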

Measured: Potency
Potency is read from the fitted curve at half-maximal effect.

O=C1c2c(O)ccc([N+](=O)[O-])c2C(=O)c2c([N+](=O)[O-])ccc(O)c21
active: [1] 31.6 µM | [2] 39.8 µM | [3] 39.8 µM | [4] 39.8 µM | [5] 39.8 µM | [6] 39.8 µM | [7] 31.6 µM | [8] 39.8 µM | [9] 31.6 µM | [10] 31.6 µM | [11] 39.8 µM | [12] 39.8 µM | [13] 31.6 µM | [14] 39.8 µM | [15] 39.8 µM | [16] 39.8 µM | [17] 39.8 µM | [18] 39.8 µM | [19] 39.8 µM | [20] 39.8 µM
